Reference: the supplement of paper PMC10646978
± gives the standard deviation.

system: RAW-Dual (murine macrophage reporter line); assay: NF-kB reporter (SEAP) activity fold change vs agonist alone; higher = enhanced NF-kB activity; conditions: modulator concentration 10 µM; agonist: MPLA […]
In short: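 Compound reached 10 μM final in each well by pin transfer, onto RAW-Dual murine macrophage reporter cells seeded at 50 000 per well in 384-well plates. After 1 hour at 37 °C, the cells were stimulated overnight with a PRR agonist. SEAP in the supernatant was read with QUANTI-Blue at 620 nm absorbance for NF-κB, and Lucia luciferase was read with QUANTI-Luc luminescence for IRF. Each signal was turned into fold change against the mean agonist-only control on the same plate, and two replicate plates were averaged with propagated errors.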

SMILES | NF-kB reporter
Cc1cc(=O)nc(SCCc2ccccc2)[nH]1 | 1.15 ± 0.041
CC(=O)c1c(C(C)=O)c(C)n(-c2ccccc2N)c1C | 1.01 ± 0.1
Cc1ccc(CCC(=O)N2CC(N3C(=O)C4CC=CCC4C3=O)C2)cc1F (stereo not drawn) | 1 ± 0.044
CCN(CC)C(=O)N1CCN(C)CC1.O=C(O)CC(O)(CC(=O)O)C(=O)O | 0.92 ± 0.065
CC1CC2(NC(=O)NC2=O)C(C)CN1C (stereo not drawn) | 0.87 ± 0.053
COc1ccc(NC(=O)CN2C(=O)c3ccccc3C2=O)c([N+](=O)[O-])c1 | 0.989 ± 0.11
COc1ccccc1N1CCN(CC(O)COc2cccc3ccccc23)CC1 (stereo not drawn) | 0.711 ± 0.04
COc1cc2c(Oc3ccc4[nH]c(C)cc4c3F)ncnc2cc1OCCCN1CCCC1 | 1.09 ± 0.11
CCOc1ccc(Cc2cc([C@@H]3O[C@H](SC)[C@@H](O)[C@H](O)[C@H]3O)ccc2Cl)cc1 | 1.06 ± 0.098
Cc1cn(-c2cc(NC(=O)c3ccc(C)c(Nc4nccc(-c5cnccn5)n4)c3)cc(C(F)(F)F)c2)cn1 | 0.982 ± 0.063
O=C(Nc1ccc(-c2cn3ccsc3n2)cc1)C1CCCC1 | 1.37 ± 0.13
O=Cc1ccc(OCc2cccc([N+](=O)[O-])c2)c(Br)c1 | 1.09 ± 0.18
CN(C)CC(c1ccc(O)cc1)C1(O)CCCCC1.O=C(O)CCC(=O)O (stereo not drawn) | 0.531 ± 0.031
O=C(CCCCCN1C(=O)c2cccc3cccc(c23)C1=O)NCCCO | 0.919 ± 0.036
Cc1cc(C(=O)Nc2ccccc2S(C)(=O)=O)no1 | 0.992 ± 0.055
N#CC(=Cc1cn(Cc2ccccc2Cl)c2ccccc12)c1nn(CCO)c(N)c1C#N | 0.91 ± 0.058
O=c1cc(CO)occ1O | 1.06 ± 0.11
CCOc1ccc(N=Cc2c(Nc3ccc(OCC)cc3)nc3ccccn3c2=O)cc1 | 1.19 ± 0.17
